Bioassay records from PubChem BioAssay.
Mot1-301 SUMO = yeast Mot1-301 growth rescue at high temperature, primary screen, SUMOylation pathway inhibitor project, S. cerevisiae, ATP luminescence, 38.5C; AID 2716, 2010; growth rescue, % at 18.8 µM; S. cerevisiae Mot1-301 growth rescue; percent above DMSO median, 100 means doubled; 1% of 320,000 active;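 active = every valid replicate shows activation above 250% relative to neutral control wells; inactive = the rest, any valid replicate at or below 250%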;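 note: OY570 slx delta 5 strain wells were the positive control but not used for scaling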
HDAC3 inh = HDAC3 deacetylase inhibitors, primary screen, biochemical, fluorescence, cell-free homogeneous. Histone deacetylase 3 (Homo sapiens), O15379. recombinant HDAC3, fluorogenic peptide/trypsin coupled. inhibition, % at 8.3 µM. 0.15% of 320,000 active. AID 2718, 2010; in the data active = inhibition above about 26%, passing the limit was not always enough; inconclusive = no clear call, values can overlap the other calls
IDE cell activ = human IDE activators in live cells, primary screen, fluorescence polarization, HEK cells, FAbeta-B substrate. FAbeta-B cleavage; 0% vehicle, 100% cell-free pure enzyme wells. 0.073% of 340,000 active. activation, % at 5.96 µM. Insulin-degrading enzyme (Homo sapiens), P14735;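 active = activation above the mean of all tested compounds plus 3 SD, set per screening campaign, cut at about 17% in these data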
LANA-H2B inh = blockers of LANA interaction with H2A/H2B – biochemical, FP readout, HTS, primary screen | Protein LANA1 (Human herpesvirus 8 type P (isolate GK18)), Q9QR71 | cell-free LANA-H2A/H2B peptide, fluorescence polarization | inhibition, % (no concentration beside the values) | 0.6% of 320,000 active | AID 2629, 2010; in the data active = inhibition mostly above about 10%, no sharp cut-off; inactive = mostly below about 6.7%
IDE cell inh = human IDE inhibitors in live cells, primary screen, fluorescence polarization, HEK cells, FAbetaB substrate; FAbetaB cleavage; Insulin-degrading enzyme (Homo sapiens), P14735; 0.41% of 320,000 active; inhibition, % at 5.59 µM;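 active = percent inhibition above the average of all tested compounds plus 3 SD, set per screening campaign, cut at about 16% in these data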;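 note: IDE supplied by intact live HEK cells; FP after avidin binding of uncleaved biotin substrate so inhibition keeps polarization high; 0% = DMSO wells and 100% = 60 µM reference IDE inhibitor Ii1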
The depositor's hits bear a star; i = inactive; u = inconclusive; x = no result shown; + = active, no number. Most compounds without a hit are left out; they make up all but 2.1% or so of the library.

SMILES | Mot1-301 SUMO | HDAC3 inh | IDE cell activ | LANA-H2B inh | IDE cell inh
Cc1ccccc1OCc1nnc(SCC(=O)N2CCc3ccccc32)n1C | -11.2 | -4.1 | 1.9 | 3.1 | -2.5
Cc1cc([N+](=O)[O-])cc2c1NC(=O)C2(O)N1CCOCC1 (stereo not given) | -16.4 | -1.9 | 0.3 | 58.1* | 5.0
Cc1ccc(S(=O)(=O)n2nc(OC(=O)c3ccco3)cc2N)cc1 | 1.2 | 58.2* | -3.3 | 2.5 | 1.8
NNC(=O)CCc1nc2ccc(O)cc2[nH]1 | 121.3 | -0.5 | 4.7 | 13.0* | 0.2
Cc1ccc(C(=O)n2nc(-c3ccco3)nc2N)cc1 | 265.5 | 39.8* | 6.0 | -3.7 | 9.0
CN(C)c1ccnc(Oc2ccc(C(C)(C)C)cc2)c1C#N | 355.6* | -71.8 | -1.7 | 0.2 | 2.6
COc1cc(C=NCC2OCCc3ccccc32)cc(OC)c1 (stereo not given) | 114.2 | -1.0 | 0.4 | 17.5* | -0.6
Cc1ccc(NC(=O)COC(=O)C2COc3ccccc3O2)cc1 (stereo not given) | 0.0 | -6.5 | -2.8 | 0.2 | -5.3
O=C(CCN1CCCCO1)N1CCCC(N2CCN(c3ccc(F)cc3)CC2)C1 (stereo not given) | -13.3 | -4.1 | 1.7 | 13.2* | 1.5
O=[N+]([O-])c1ccc(N2N=C(c3ccco3)CC2c2ccccc2)cc1 (stereo not given) | 0.9 | -4.5 | -9.9 | -9.7 | 21.6*
COCCNC(=O)c1cccc(OC2CCN(Cc3ccc(F)cc3OC)CC2)c1 | -10.3 | 1.2 | 4.3 | 2.9 | 1.2
COc1cc(/C(C)=C/c2ccccc2)c2c(c1)oc1ccccc12 | -3.7 | -14.8 | x | 4.9 | 3.1
Nc1cc(OC(=O)c2ccco2)nn1S(=O)(=O)c1ccc(F)cc1 | -12.1 | 85.3* | 2.7 | -0.1 | -2.4
CCc1ccc(S(=O)(=O)NCCOc2cccc3cccnc23)cc1 | -15.3 | 1.1 | 7.5 | 5.1 | 1.9
CCC(=O)N1N=C(c2ccc(C)cc2)CC1c1ccco1 (stereo not given) | 193.2 | 7.2 | 2.3 | -2.4 | -1.0
COC(=O)C1=C(C)NC(=S)NC1c1ccc(-c2cccc(Cl)c2)o1 (stereo not given) | -6.5 | 29.0* | -1.4 | 5.8 | 11.0
COc1cc(C(c2c(C)[nH][nH]c2=O)c2c(C)[nH][nH]c2=O)cc(Cl)c1O | 2.3 | -2.6 | 6.6 | 3.4 | 11.8
CCCCCN(C(=O)CSc1n[nH]c(-c2ccc(C)cc2)n1)c1c(N)n(CCCC)c(=O)[nH]c1=O | -0.9 | 2.9 | 1.9 | 2.1 | 3.1
O=C(CCN1CCN(S(=O)(=O)c2cccc([N+](=O)[O-])c2)CC1)Nc1ccccc1F | 4.1 | 4.3 | 1.3 | -2.9 | -2.6
COc1ccc(Cl)cc1N/C(N)=N/c1nc(C)cc(=O)[nH]1 | -7.7 | -4.7 | -1.1 | -1.1 | 6.3
NNC(=O)c1ccc(COc2ccc3c(c2)CCC3)o1 | -7.8 | -1.8 | -0.7 | 2.0 | 0.8
O=C(COc1ccccc1F)OCC(=O)c1ccc([N+](=O)[O-])cc1 | 14.2 | 4.4 | -6.8 | -5.3 | 1.0
CN(C)c1ccc(C=C2C(=O)OC(C)(C(C)(C)C)OC2=O)cc1 (stereo not given) | 311.3* | -3.3 | 3.6 | 2.7 | 3.9
Cc1cccc(-n2nnnc2SCC(=O)NCC2(N3CCOCC3)CCCCC2)c1C | 8.3 | 2.8 | -7.4 | + | 3.3
CCC(=O)N1N=C(c2c(-c3ccccc3)c3cc(Cl)ccc3[nH]c2=O)CC1c1ccco1 (stereo not given) | -0.4 | 6.6 | -2.9 | 1.7 | 2.4
SMILES | Mot1-301 SUMO | HDAC3 inh | IDE cell activ | LANA-H2B inh | IDE cell inh
CN1CCN(S(=O)(=O)NC[C@H]2O[C@@H](n3cnc4c(N)ncnc43)[C@H](O)[C@@H]2O)CC1 | x | x | 2.2 | x | x
O=C(NN=Cc1c(O)ccc2ccccc12)c1ccncc1 | x | x | -68.5 | x | x
S=C(NCCCN1CCOCC1)N1CCN(c2nc(-c3ccc(Cl)cc3)cs2)CC1 | -1.6 | -1.3 | -13.6 | -2.3 | 23.3*
COc1ccc(OC)c(/C=N\NC(=O)c2ccc(-c3ccccc3)cc2)c1 | 59.3 | -7.8 | -13.7 | 1.1 | x
COc1ccc2[nH]cc(CCNC(=S)NC3CCCC3)c2c1 | 19.4 | -0.1 | 7.2 | 2.3 | 0.8
O=C(CCCOc1ccc(Cl)cc1)NC1CCCCC1 | -4.0 | 0.0 | -6.7 | -1.5 | 0.1
O=C(CNC(=O)[C@@H]1Cc2ccccc2CN1)NCc1ccco1 | 30.9 | 2.9 | 5.2 | 1.6 | -0.1
COc1cccc(C(=O)N/N=C/c2ccc(OC3CSC3)cc2)c1 | 226.4 | 6.6 | -3.1 | 46.1* | -0.9
N#Cc1c(SCc2c(Cl)cccc2Cl)nc(N)[nH]c1=S | -6.1 | 1.0 | -8.2 | 11.2* | 4.5
CC(C)NS(=O)(=O)c1ccc(NC(=O)C(C)OC(=O)CCC(=O)c2cccs2)cc1 (stereo not given) | 5.1 | 0.0 | 3.0 | -1.3 | 2.2
Cc1nnc(NC(=O)C2CC(=O)N(c3ccc4c(c3)OCCO4)C2)s1 (stereo not given) | 4.1 | 0.4 | 6.8 | 20.9* | 1.4
COc1cc(-c2nc(CN3CCN(C(=O)c4ccco4)CC3)c(C)o2)ccc1F | -4.0 | -9.9 | 0.7 | -0.1 | 1.0
Clc1cccc(Nc2nc(-c3ccncc3)cs2)c1 | 274.9* | -3.3 | -1.3 | 1.3 | 13.8
COc1cccc(/C=N/n2c(N)nc3ccccc32)c1OC | 616.0 | 0.0 | 0.4 | 0.4 | 0.7
O=C(CSc1nnc(-c2ccncc2)n1-c1ccccc1)NCC1CCCO1 (stereo not given) | 10.5 | 1.5 | 2.2 | -3.7 | -1.6
CN1CCN(C(=O)/C(=C/c2cccnc2)NC(=O)c2cccc(Br)c2)CC1 | 17.1 | 5.0 | 4.8 | -5.3 | -1.6
COc1ccc(C(=O)NCC2COc3ccccc3O2)cc1S(=O)(=O)N1CCOCC1 (stereo not given) | 0.9 | 3.6 | -0.1 | -0.2 | -0.2
COC(=O)c1[nH]c2ccc(F)cc2c1NC(=O)C1=COCCO1 | -12.2 | -2.2 | 3.4 | 11.5* | 0.5
O=C(COC(=O)/C=C/c1cccc(F)c1)NC1CCCCCC1 | -12.5 | 1.1 | 0.4 | 5.4 | 7.3
CNC[C@H](Cc1ccccc1)NC[C@@H](Cc1cccc2ccccc12)NCCc1ccc(C)cc1 | -61.5 | -2.9 | 18.1* | -1.9 | -2.5
COc1ccc(CSc2nnc(C)s2)cc1F | -0.5 | 8.0 | -1.3 | + | 6.3
